High-throughput results: PubChem, several laboratories
VHR inh abs: inhibitors of human VHR1 phosphatase (DUSP3). recombinant VHR phosphatase, pNPP absorbance. P51452. AID 1654. 0.52% of 290,000 active. inhibition, % at 13.3 µM; in the data active = inhibition above about 50%
3CLpro inhibitor: SARS-CoV 3CLpro protease inhibition; recombinant SARS-CoV 3CLpro, quenched FRET peptide cleavage; P0C6X7; inhibition, % at 6 µM; 0.14% of 290,000 active; in the data active = inhibition above about 12%
GDH-TPI inh: counter-screen for M. tuberculosis FBA inhibitors: GDH-TPI coupled enzymes; GDH-TPI coupled enzyme counterscreen, NADH absorbance; inhibition, % at 4.8 µM; 1.2% of 360,000 active; AID 588335
CCHF vOTU inh: CCHFV vOTU protease inhibition. Pep-AMC fluorescence. inhibition, % at 11.5 µM. 0.55% of 370,000 active. AID 651958
FBA Mtb inh: inhibitors of M. tuberculosis fructose-bisphosphate aldolase | purified M. tuberculosis FBA, fluorescence read-out | P9WQA3 | 2.3% of 360,000 active | inhibition, % at 1 µM; in the data active = inhibition above about 27%
RecA intein inh: Mtb RecA intein splicing inhibition; P9WHJ3; cell-free RecA intein splicing, fluorescence; inhibition, % (concentration not given with the values); 0.75% of 290,000 active; in the data active = inhibition above about 30%
Target sequence (P9WHJ3 whole entry, looked up): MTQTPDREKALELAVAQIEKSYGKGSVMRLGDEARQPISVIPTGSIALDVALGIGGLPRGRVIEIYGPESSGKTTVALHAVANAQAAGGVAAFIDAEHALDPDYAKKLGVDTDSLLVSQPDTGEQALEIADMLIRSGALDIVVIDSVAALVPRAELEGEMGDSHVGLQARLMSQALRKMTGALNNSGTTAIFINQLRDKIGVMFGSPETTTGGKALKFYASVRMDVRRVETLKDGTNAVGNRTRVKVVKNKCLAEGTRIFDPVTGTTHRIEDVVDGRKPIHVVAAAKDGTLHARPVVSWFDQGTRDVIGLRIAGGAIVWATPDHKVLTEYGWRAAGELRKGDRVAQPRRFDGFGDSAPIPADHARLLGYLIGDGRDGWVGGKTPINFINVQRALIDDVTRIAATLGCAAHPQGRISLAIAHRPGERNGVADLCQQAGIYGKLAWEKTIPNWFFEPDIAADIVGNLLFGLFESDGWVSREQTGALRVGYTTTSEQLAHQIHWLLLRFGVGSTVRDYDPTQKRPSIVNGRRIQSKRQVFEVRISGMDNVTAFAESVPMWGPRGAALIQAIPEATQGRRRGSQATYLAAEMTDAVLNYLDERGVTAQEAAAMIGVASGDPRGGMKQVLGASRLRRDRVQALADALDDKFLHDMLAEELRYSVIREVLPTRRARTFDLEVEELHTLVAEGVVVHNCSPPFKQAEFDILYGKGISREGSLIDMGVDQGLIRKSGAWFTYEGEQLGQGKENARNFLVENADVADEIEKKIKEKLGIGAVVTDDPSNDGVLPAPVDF
Hits are given with their value; i = inactive; nt = no result shown; + = active, no number. Shown are actives, neighbours in structure and some others; about 4.7% of the full set was active somewhere. Cut-off read from the data, not from the text of the source, unless noted: active = inhibition above about 30%; inactive = the rest.

SMILES | VHR inh abs | 3CLpro inhibitor | GDH-TPI inh | CCHF vOTU inh | FBA Mtb inh | RecA intein inh
Cc1ccc(NC(=O)Nc2cccnc2)cc1Cl | i | 21 | i | i | i | i
CCN(CC)c1ccc(C=Nc2cccc(S(=O)(=O)N3CCOCC3)c2)c(O)c1 | nt | nt | 61.4 | i | i | nt
COc1ccc(C(=O)OCCc2ccc(O)cc2)cc1 | i | i | i | i | i | i
O=C(CCN1CCN(c2ccccc2)CC1)N/N=C/c1ccc([N+](=O)[O-])o1 | i | i | 38 | i | i | i
CC(C)(C)S(=O)(=O)N1C[C@H]2C(=CC[C@@H]3C(=O)N(c4ccccc4)C(=O)[C@@H]32)[C@H]1CCO | nt | nt | i | i | i | nt
Cc1cc(O)cc(O)c1C=NCc1ccco1 | i | i | 33 | i | i | i
CCOc1ccc2[nH]c(C(=O)N/N=C/c3cc(OC)c(OC)c(OC)c3)cc2c1 | i | i | i | i | i | i
COc1cc(C2NC(=O)NC(C)=C2C(=O)OC2CCCCC2)cc(Cl)c1O (stereo unspecified) | i | i | i | i | 184 | i
COc1cc2oc3cc(C)oc(=O)c3c2cc1OC | i | i | i | i | 142 | i
C/C(CC(=O)NCc1ccco1)=N\NC(=O)c1ccc(Cl)cc1Cl | 52 | i | i | i | i | i
C/C(=N\n1c(C)nc2ccccc2c1=O)c1ccc(N)cc1 | nt | nt | 35 | i | i | i
O=C(NN=Cc1ccc2c(c1)OCO2)NN=Cc1ccc2c(c1)OCO2 | nt | nt | 38 | i | i | nt
Cc1ccc(S(=O)(=O)N2CCc3ccccc3C2)cc1 | 52.0 | i | i | i | i | i
C/C(CC(=O)NCc1ccco1)=N\NC(=O)c1ccc([N+](=O)[O-])cc1Cl | i | i | i | i | i | 69
Cc1csc(CNc2ncnc3ccc(-c4cccc(Cl)c4)cc23)c1 | nt | nt | i | i | i | nt
CC(C)c1ccc(/C=N/Nc2ccc(C(=O)O)cc2)cc1 | i | i | 31 | i | i | i
Cc1ccccc1OCc1nc(C#N)c(N2CCCC2)o1 | i | i | i | i | i | i
O=C(Nc1ccc2c(c1)C(=O)N(c1ccccc1)C2=O)c1cccs1 | i | i | i | i | i | i
COCCCn1c(N)c(C(=O)OCCOC)c2nc3ccccc3nc21 | i | i | i | i | + | i
Cc1ccc(S(=O)(=O)Nc2nc(C)c(C(=O)NN)s2)cc1 | i | i | i | i | i | i
CC(C)CN(C(=O)COC(=O)CCC(=O)c1ccc(F)cc1)c1c(N)n(Cc2ccccc2)c(=O)[nH]c1=O | nt | nt | i | i | i | i
CCc1cc2c(COC(=O)c3cccc(S(C)(=O)=O)c3)cc(=O)oc2cc1O | i | i | i | i | i | i
Cc1noc(C)c1S(=O)(=O)N1CCCc2nc(-c3ccc(F)cc3)ccc21 | nt | nt | nt | i | nt | nt
Cc1ccc(C(=O)NNC(=O)c2nn(-c3ccc(F)cc3)ccc2=O)cc1 | i | i | 33 | i | i | i
Oc1c(Br)cc(/C=N/n2c(-c3ccccc3)n[nH]c2=S)cc1Br | i | i | 31 | i | i | i
SMILES | VHR inh abs | 3CLpro inhibitor | GDH-TPI inh | CCHF vOTU inh | FBA Mtb inh | RecA intein inh
Cc1cc(=O)oc2cc(OCC(=O)NCCCN3CCCC3=O)ccc12 | i | i | i | i | i | i
CCOC(=O)c1c(Nc2ccccc2OCCOC)n[nH]c1C | i | i | i | i | i | i
CC(C)C[C@H]1CN(CCCC[C@@H]2CNC(=O)C(=O)N2CC2CCCCC2)C(=O)C(=O)N1CC1CCCCC1 | nt | nt | nt | i | nt | nt
COc1ccc(N=Cc2ccc(N(CCC#N)CCC#N)cc2)cc1 | nt | nt | 49 | i | i | nt
O=C(NCC1CCOCC1)c1ccc(-c2ccc(F)c(F)c2)c2ccoc12 | nt | nt | i | i | i | nt
CC(=O)Nc1ccc(C(=O)NCCc2ccccc2)cc1 | i | i | i | i | i | i
FC(F)(F)Oc1cccc(Cn2ccc3ccc(-c4ccc5ccn(Cc6ccccc6)c5c4)cc32)c1 | nt | nt | nt | i | nt | nt
CCN(CC)Cc1c(O)ccc2occ(C(=O)c3ccc(OC)cc3)c12 | i | i | i | i | i | i
Cc1nc(CC(=O)c2ccc(O)c(C)c2O)cs1 | i | i | 59 | i | i | i
CC1=C(C(=O)N2CCCCCC2)CC(CC(=O)NCCN2CCOCC2)C(=O)N1CCC1=CCCCC1 (stereo unspecified) | nt | nt | nt | i | nt | nt
C[C@@H]1CCCCO[C@H](CN(C)Cc2ccncc2)[C@@H](C)CN([C@H](C)CO)C(=O)c2cc(N(C)C)ccc2O1 | nt | nt | nt | i | nt | nt
COc1ccc(CCNc2oc(-c3ccc(OC)c(OC)c3)nc2P(=O)(OC)OC)cc1OC | i | i | i | i | 165 | i
CCOC(=O)CSc1nc2nc(Cl)c(Cl)nc2[nH]1 | nt | nt | 33 | i | + | nt
CCN(CC)C(=O)CSc1nnc(-c2ccc(C(C)(C)C)cc2)n1Cc1ccco1 | nt | nt | nt | i | nt | nt
O=C(Cc1c(Cl)cccc1Cl)OCC(=O)c1ccc[nH]1 | nt | nt | i | i | i | nt
Cc1cccc(C)c1NC(=S)NC(C)CCc1ccccc1 (stereo unspecified) | 59.9 | i | i | i | i | i
CCOC(=O)c1cnn2c1[nH]c(=O)c1ccccc12 | i | i | i | i | 30 | nt
COc1cc(C2NC(=O)NC(C)=C2C(=O)OCC2CCCCC2)cc(Cl)c1O (stereo unspecified) | i | i | i | i | i | i
CCCCc1cc(=O)oc2c(CN3CCCC3)c(O)c(Cl)cc12 | i | i | i | i | + | i
CN(C)S(=O)(=O)c1cccc(NC(=O)COC(=O)c2cc(-c3cccc(Br)c3)nc3ccccc23)c1 | i | i | 32.5 | i | i | i
COc1ccc(C(C(=O)NCCC(C)C)N(CCO)C(=O)c2snc(C(N)=O)c2N)cc1 (stereo unspecified) | 53 | i | i | i | i | i
COc1ccccc1/C=N/N1C(=O)c2cccc3cccc(c23)C1=O | i | i | 34 | i | i | i
Cc1c(C(=O)NC2CCCCC2)oc2ccc(F)cc12 | i | i | i | i | i | i
COc1ccccc1Cc1c(-c2ccc(OC)c(OC)c2)nc2c(Cl)cc(C(F)(F)F)cn12 | nt | nt | nt | i | nt | nt
COc1ccc(OC)c(CN(CC(F)(F)F)S(=O)(=O)c2ccccc2Br)c1 | nt | nt | nt | i | nt | nt
SMILES | VHR inh abs | 3CLpro inhibitor | GDH-TPI inh | CCHF vOTU inh | FBA Mtb inh | RecA intein inh
COC(=O)C1=C(C)N(C)C(=NCc2ccc3c(c2)OCO3)NC1c1ccc(C(F)(F)F)cc1 (stereo unspecified) | nt | nt | nt | i | nt | nt
COc1ccc(C2CC(=O)C3=C(C2)Nc2ccccc2N(C(=O)CCC(=O)O)C3c2ccc(F)cc2)cc1 (stereo unspecified) | i | i | 50.0 | i | i | i
O=C1C(Oc2ccccc2)C(c2ccc3c(c2)OCO3)N1CCc1ccc(F)cc1 (stereo unspecified) | i | i | 33 | i | i | i
COc1cc2ccc(C(C)=NNC(N)=S)cc2cc1OC | nt | nt | 42 | i | i | nt
Cc1cc(-c2nc3cccnc3s2)ccc1NS(=O)(=O)c1cccs1 | i | i | 42 | i | + | i
CCCCC1(C)NC(=O)c2c(C)sc(C(=O)OCC)c2N1 (stereo unspecified) | i | i | i | i | i | i
Cc1ccc(Cn2c(=N)c(C(=O)NCc3ccco3)cc3c(=O)n4ccccc4nc32)cc1 | i | i | i | i | 52 | i
COc1ccc(OC(=O)OCc2ccccc2)cc1 | nt | nt | i | i | i | nt
O=C(/C=C/c1ccc(F)cc1)NC(=S)N1CCCCC1c1cccnc1 (stereo unspecified) | i | i | i | i | i | i
CCCCc1cc(=O)oc2cc(O)ccc12 | i | i | i | i | + | i
N#Cc1ccc(N[C@@H]2CCN3C(=O)c4ccccc4[C@@H]3C[C@H]2O)cc1 | nt | nt | i | i | i | nt
